Results: PubChem BioAssay (NCI)
This is part of a sample that, as a whole, favours compounds with a hit. Of some 79,000 tested, about 15% had one in any assay. Unmarked numbers belong to inactive results. Active and inactive are the calls of the source. Cut-off read from the data, not from the text of the source: active = growth inhibition above about 70%; inactive = the rest.

Test: NCI Yeast Anticancer Drug Screen. Data for the sgs1 strain (AID 173);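 note: 0% = growth of vehicle-only control cultures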
Conditions: S. cerevisiae sgs1 mutant, active compounds read high
Description: Growth inhibition of yeast strains with defined genetic alterations is measured as a screen for potential anti-cancer activity. Selected strains with alterations in DNA damage repair or cell cycle control were exposed to compounds and growth inhibition was measured relative to vehicle treated controls. The strain used in this assay is sgs1

Row | Compound | growth inhibition (at 1.2 µM) [%] | growth inhibition (at 3.7 µM) [%] | growth inhibition (at 11.0 µM) | growth inhibition (at 33.0 µM) | growth inhibition (at 100.0 µM)
1 | CC[C@@]1(O)C(=O)OCc2c1cc1n(c2=O)Cc2cc3c(NC(=O)CN)cccc3nc2-1 | -2 | -3 | -2% | -1% | 7%
2 | C[C@]12CCC3[C@@H](CC[C@@H]4c5nonc5CC[C@]34C)C1CCC2=O (stereo not given in full) | 19 | 26 | 66% | 92% (active) | 93% (active)
3 | C[N+](C)(C)CC1CCCC(C[N+](C)(C)C)C1=O (stereo not given) | -1 | 3 | 15% | 64% | 99% (active)
4 | COc1ccc(/C=C(/C)[N+](=O)[O-])cc1 | 20 | 41 | 42% | 86% (active) | 98% (active)
5 | COC1C(O)C(C)OC(OC2C(Oc3cccc4c(O)c5c(=O)oc6ccc(C)c7c(=O)oc(c34)c5c67)OC(C)C(O)C2O)C1O (stereo not given) | 1 | 4 | 15% | 20% | 22%
6 | O=C(O)C1C2CCC(C2)C1c1ccccc1 (stereo not given) | -2 | 0 | 3% | 15% | 66%
7 | Cc1c([N+](=O)[O-])oc2ccc3ccccc3c12 | 49 | 69 | 78% (active) | 86% (active) | 89% (active)
8 | C/C(=N\NC(N)=O)C(CN1CCOCC1)C(c1ccccc1)c1c(O)c2ccccc2oc1=O (stereo not given) | -2 | 3 | 1% | -1% | -5%
